# Most compounds without a hit are left out; they make up all but 0.56% or so of the library.
# KinaseGlo FLuc – Kinase-Glo luciferase inhibition (counter-screen); AID 1379; 0.28% of 200,000 active; Potency, µM (titrated, usually from 38.3 µM), for inactives: at the highest dose activity change, negative = inhibition, hits mostly inhibitors; Kinase-Glo luciferase, ATP luminescence, 8 min; further: potency means the concentration at half of the fitted maximal effect; on the % scale 0 is the no-effect control and ±100 the full control effect; nearly all actives have a fitted effect of over 60% in size
#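 Luminescence was the read-out, taken after 8-minute incubation at ambient temperature. Luciferase turned over luciferin with 10 uM ATP in imidazole pH 7.2 buffer containing KCl, MgCl2, Tween 20 and BSA.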
# Tb PFK inh – inhibitors of T. brucei phosphofructokinase; 0.17% of 330,000 active; Potency, µM (titrated, usually from 57.5 µM), for inactives: top-dose activity, negative = inhibition, usual class: inhibitors; O15648; AID 485367; T. brucei PFK, ADP-Glo luminescence;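 further: potency means the concentration at half of the fitted maximal effect; 0% = uninhibited 1x PFK enzyme wells and -100% = no-enzyme wells; nearly all actives have a fitted effect of over 60% in size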
# Target sequence (O15648 whole entry, looked up): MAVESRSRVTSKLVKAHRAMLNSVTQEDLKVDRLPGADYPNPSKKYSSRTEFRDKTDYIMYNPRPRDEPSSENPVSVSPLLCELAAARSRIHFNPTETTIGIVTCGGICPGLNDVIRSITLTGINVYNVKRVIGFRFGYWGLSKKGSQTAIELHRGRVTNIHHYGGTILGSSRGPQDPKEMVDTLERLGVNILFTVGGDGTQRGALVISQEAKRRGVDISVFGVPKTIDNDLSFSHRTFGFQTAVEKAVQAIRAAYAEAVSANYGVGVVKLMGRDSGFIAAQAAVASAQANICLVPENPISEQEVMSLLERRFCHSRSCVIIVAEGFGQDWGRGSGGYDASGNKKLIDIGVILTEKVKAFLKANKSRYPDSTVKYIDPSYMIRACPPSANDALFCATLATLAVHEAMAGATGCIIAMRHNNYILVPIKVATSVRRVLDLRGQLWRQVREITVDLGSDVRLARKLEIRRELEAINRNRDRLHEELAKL
#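 Activity is normalized to no-enzyme wells (full inhibition) and 1.25 nM enzyme wells (no inhibition). Reaction: 0.5 mM F6P, 0.1 mM ATP, 45 min RT, ADP-Glo luminescence; concentration-response curves fitted and classed by quality.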
# CBFb RUNX1 block – blocks binding between human CBF-beta and RUNX1; Q01196+Q13951; AlphaScreen CBFb-His/RUNX1-biotin binding, biochemical; Potency, µM (top dose mostly 59.8 µM), for the others: top-dose activity, negative = inhibition, usual class: inhibitors; 230,000 tested, under 10 active; further: % of control where 0% means no effect
#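 Interaction loss through any mechanism counts as activity. Pre-formed complex of His-CBF-beta and biotin-RUNX1 (30 nM apiece) is incubated with compound 15 min, then with 50 ng nickel and 50 ng streptavidin beads for 90 min before AlphaScreen detection.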
# GALK inhibitor – galactokinase (human) inhibition. Purified GALK, Kinase-Glo residual ATP luminescence. 0.007% of 270,000 active. AID 1868. P51570. Potency, µM (highest dose often 57.5 µM), without a hit: at the top dose activity change, negative = inhibition, hits mostly inhibitors; further: potency means the concentration at half of the fitted maximal effect; on the % scale 0 is the no-effect control and ±100 the full control effect
#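 5 nM enzyme, 35 uM ATP, 100 uM galactose, 20 mM HEPES pH8.0, 5 mM MgCl2; 1 h RT; residual ATP by Kinase-Glo Plus luminescence, qHTS format.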
# PKM2 act – increases activity of human pyruvate kinase M2; purified PKM2, Kinase-Glo ATP luminescence, activation; response scale: 0% is enzyme alone, no compound; Potency, µM (doses to about 57.5 µM), without a hit: at the top dose activation, most hits filed as activators; 0.34% of 260,000 active; AID 1631; further: potency means the concentration at half of the fitted maximal effect; on the % scale 0 is the no-effect control and ±100 the full control effect; nearly all actives have a fitted effect of over 55% in size
#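 ATP formation by purified human PK-M2, quantified via coupled luciferase luminescence after 1 h at room temperature with 0.1 mM ADP and 0.5 mM PEP final.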
# An asterisk follows results filed as active; ? = inconclusive; nt = no result shown; [ ] = another dose, or the depositor's remark. The call rests on the fitted dose curve; in most records, active means well fitted curve in the direction sought with a large enough effect; inconclusive means small, poorly fitted or top-dose-only effect, or another doubt; inactive means no such curve, though single readings can be large; an effect the other way counts as inactive or inconclusive.
SMILES,KinaseGlo FLuc,Tb PFK inh,CBFb RUNX1 block,GALK inhibitor,PKM2 act
O=C(c1ccco1)n1c(=S)nc2ccccn21,12.6µM*,-7.2%,5.6%,6.8%,-17.1%
Cc1ccc(N2C(=O)[C@@H]3[C@H](C2=O)[C@H]2C=CC=NN2[C@@H]3C(=O)Nc2ccccc2)cc1,nt,8.3%,-2.2%,-2.5%,?
CC(C)[N+]1(C)[C@@H]2CC[C@H]1CC(OC(=O)[C@@H](CO)c1ccccc1)C2 (stereo not given in full),-0.9%,nt,6.7%[21.7 µM],nt,nt
Fc1cccc(Cl)c1Cn1nnc2c(NCc3ccccn3)ncnc21,1.0%,-3.3%,-3.0%,0.6%,30.0%
NS(=O)(=O)c1ccc(CCNC(=O)CCS(=O)(=O)c2ccc(Br)cc2)cc1,nt,15.1µM*,nt,nt,nt
Cc1nn(C)c(C(=O)Nc2ccc3c(c2)OCO3)c1[N+](=O)[O-],nt,0.6%,nt,4.1%,nt
Cc1ccsc1/C=C/c1ccc2cccc(O)c2n1,-22.2%,-0.7%,8.4%,0.2%,-12.8%
CSc1ccccc1NC(=O)c1noc2c1CCC2,1.1%,16.9µM*,?,0.7%,31.2%
c1c2c(cc3sc(N4CCOCC4)nc13)OCO2,11.2µM*,-25.1%,5.2%,5.3%,-21.3%
Cn1cccc1C(=O)C(=O)Nc1ccccc1,12.6µM*,-13.4%,4.5%,9.1%,-42.4%
CC(=O)Nc1sc(N/N=C/c2ccc(N(C)C)cc2)nc1-c1ccc(C)cc1,nt,-3.1%,-24.3%,9.1%,25.5%
Cc1ccsc1/C=C/c1ccc2ccccc2n1,11.2µM*,-0.9%,?,0.4%,-24.9%
CN(C)CN1CSC(=S)N(CN(C)C)C1,-3.3%[7.66 µM],nt,nt,nt,nt
Cc1cc2nc(-c3cccnc3SCC(=O)NCc3ccco3)[nH]c2cc1C,11.2µM*,-1.8%,-16.3%,6.2%,-42.9%
Cc1ncoc1C(=O)Nc1ccc2c(c1)OCCO2,?,-20.4%,2.4%,6.9%,-46.4%
Cc1cc(C)c(S(=O)(=O)N2CCN(C(=O)CCn3nc(C)c(C)c3C)CC2)c(C)c1,nt,3.4%,nt,16.9%,14.1µM*
COc1ccccc1C1=Nn2c(nnc2-c2ccccc2O)SC1,nt,nt,-5.4%,nt,nt
Clc1ccc(/C=C\c2nc(Cl)c(-c3ccc(Cl)cc3)c(Cl)n2)cc1,-4.4%[7.66 µM],nt,nt,nt,nt
CCOc1ccc(-c2cn3ccccc3n2)cc1,8.91µM*,-22.0%,6.5%,14.4%,-59.2%
Cc1nc2ccc(N=NN(C)C)cc2[nH]1,nt,-11.4%,-0.3%,3.4%,10µM*
COc1ccc(S(=O)(=O)Nc2ccc(F)c(Cl)c2)cc1OC,10.1%,2.8%,3.3%,1.9%,15.8µM*
COc1cc(/C=N/NC(=O)c2nonc2C)ccc1O,-14.4%,1.9%,14.6%,9.7%,-16.0%
COc1ccc(CO/N=C/c2c(C)[nH]c(=O)[nH]c2=O)cc1,-0.2%,8.3%,1.0%,-3.8%,25.1µM*
c1ccc2c(c1)CCN(c1nc3cc4c(cc3s1)OCO4)C2,?,-8.1%,-14.8%,2.4%,-29.6%
Cc1ccc(-n2nnnc2SCn2nnc3ccccc3c2=O)c(C)c1,-2.3%,nt,3.9%,-0.3%,15.8µM*
SMILES,KinaseGlo FLuc,Tb PFK inh,CBFb RUNX1 block,GALK inhibitor,PKM2 act
CN(C)c1ccc(/C=C/c2ccc3c4ccccc4ccc3[n+]2-c2ccccc2)cc1,10µM*,-11.5%,nt,7.4%,-13.0%
CC(=O)c1ccc2c(c1)C1C=CCC1C(C(=O)O)N2 (stereo not given),-9.1%,8.49µM*,4.0%,0.1%,7.5%
CCc1ccc(C2=NN(S(C)(=O)=O)C(c3cccs3)C2)cc1 (stereo not given),12.6µM*,-5.3%,-10.7%,-0.7%,-27.9%
O=C1S/C(=C\c2ccc(N3CCOCC3)o2)C(=O)N1Cc1ccc(F)cc1,-7.1%,-2.6%,0.8%,-0.9%,2µM*
CC[C@H](C)[C@H](N)C(=O)N[C@H]1CCC(=O)NCC(C(=O)N[C@@H](Cc2ccc(O)cc2)C(=O)N[C@@H](CCCNC(=N)N)C(=O)N[C@@H](CC(C)C)C(=O)N[C@@H](CCCNC(=N)N)C(=O)N[C@@H](Cc2ccc(O)cc2)C(N)=O)NC(=O)[C@@H]2CCCN2C(=O)[C@@H](NC(=O)[C@@H](N)[C@@H](C)CC)CCC(=O)NCC(C(=O)N[C@@H](Cc2ccc(O)cc2)C(=O)N[C@@H](CCCNC(=N)N)C(=O)N[C@@H](CC(C)C)C(=O)N[C@@H](CCCNC(=N)N)C(=O)N[C@@H](Cc2ccc(O)cc2)C(N)=O)NC(=O)[C@@H]2CCCN2C1=O (stereo not given in full),nt,nt,2.1%,nt,nt
CCn1c(SCC(=O)Nc2cccc(C)c2)nc2nc3c(cc2c1=O)COC(C)(C)C3,nt,1.9%,3.5%,-0.1%,14.1µM*
C=CCn1c(SCc2ccccc2)nc2scc(-c3ccc(C)o3)c2c1=O,-0.5%,1.1%,0.1%,-0.5%,17.2%
O=C(NNc1c(Cl)cccc1Cl)c1sccc1Cl,nt,4.3%,3.0%,-8.6%,15.8µM*
c1ccc2c(c1)Cn1c-2nc2ccccc21,11.2µM*,-17.7%,2.1%,9.1%,-46.4%
Nc1cc(C(=O)O)c(O)c(S(=O)(=O)O)c1,nt,nt,-7.2%[21.7 µM],nt,nt
O=[N+]([O-])c1ccc(Cl)c(CNc2ncnc3c2ncn3[C@@H]2CCCCO2)c1,-3.7%[7.66 µM],nt,nt,nt,nt
Cc1ccc(C2=NN(S(C)(=O)=O)C(c3cccs3)C2)cc1 (stereo not given),-17.6%,6.3%,-0.3%,nt,-13.5%
Cc1cc(C=O)c(C)n1-c1cccc(C(=O)O)c1,-2.7%,-12.4%,-26.8%,-1.8%,1.4%
C=C(CO)C1Cc2c(ccc3c2OC2COc4cc(OC)c(OC)cc4C2C3=O)O1 (stereo not given),1.7%,nt,14.7%[21.7 µM],nt,nt
CC(Sc1nc(NCc2ccccc2)nc(N(C)C)n1)C(=O)Nc1ccccc1 (stereo not given),0.8%,9.2%,7.7%,-0.4%,21.0%
Cc1nc2ccc(Cc3ccc4nc(C)[nH]c4c3)cc2[nH]1,2.1%,-1.6%,1.3%,-1.7%,-13.9%
CN1CCC[C@@H]1c1cccnc1.O=C(O)c1ccccc1O.O=C([OH2+])c1ccccc1O.O=C([OH2+])c1ccccc1O.O=C([OH2+])c1ccccc1O.[Cu],-4.5%[7.66 µM],nt,nt,nt,nt
COc1ccc(NC(=O)CN2CCN(S(=O)(=O)c3ccc(Cl)cc3)CC2)cc1Cl,-0.4%,-5.8%,1.0%,-1.2%,-1.1%
COc1ccc(OC)c(CCNC(=O)Cn2nc(C)c3c(C)n(-c4ccc(C)cc4)nc3c2=O)c1,nt,-1.5%,nt,-0.1%,nt
Cc1occc1C(=O)Nc1ccc2c(c1)OCCO2,7.08µM*,-21.7%,-2.1%,9.3%,-52.5%
CN(C)c1ccc(-c2nc3ccccc3n2C)cc1,10µM*,?,-3.8%,6.6%,-46.4%
N#Cc1c(N)n(CCNC(=O)c2ccc(Cl)cc2)c2nc3ccccc3nc12,-2.2%,5.3%,3.2%,2.7%,28.2µM*
CC(C)c1nc2sc3c(SCC(=O)NCc4ccco4)ncnc3c2c2c1CCC2,-5.0%,2.0%,3.9%,-1.8%,35.5µM*
